# High-throughput results deposited in PubChem BioAssay by National Center for Advancing Translational Sciences (NCATS).
# Shown are actives, neighbours in structure and some others; about 10% of the full set was active somewhere.
# KB-3-1 cytotox – kills parental KB-3-1 adenocarcinoma cells; KB-3-1 viability, CellTiter-Glo ATP luminescence, 72 h; Potency, µM (top dose mostly 46.1 µM), usual class: cytotoxic; hit rate 1.4% among 400,000; further: on the % scale 0 is the no-effect control and ±100 the full control effect; nearly all actives have a fitted effect of over 60% in size
#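 Cytotoxicity measured as CellTiter-Glo luminescence after 72 h at 37 C. Compound titrations were pinned onto drug-naive KB-3-1 parental adenocarcinoma cells grown in DMEM with 10% FBS, and normalized data fitted to concentration-response curves.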
# MCF10A rerep – induces DNA re-replication in MCF 10a normal breast cells; AID 624296; MCF 10A DNA re-replication, Hoechst nuclear intensity, 48 h; hit rate 2.9% among 350,000; Potency, µM (top dose mostly 46.1 µM), inactives show at the top dose activity, positive = re-replication, actives largely listed as activators; further: % of control where 0% means no effect; nearly all actives have a fitted effect of over 50% in size
# Gal4-VP16 FLuc – Gal4-VP16 reporter inhibition counter-screen. Drosophila S2 Gal4-VP16 UAS-luciferase, luminescence, 20 h. Potency, µM (titrated, usually from 53.6 µM), inactives show at the highest dose activity, negative = inhibition, hits mostly inhibitors. hit rate 3.5% among 310,000. AID 2546;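 further: Gal4-VP16 expression switched on by copper sulfate through the metallothionein promoter; on the % scale 0 is the no-effect control and ±100 the full control effect; nearly all actives have a fitted effect of over 50% in size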
# SW480 rereplic – DNA re-replication induction in SW480 cells. Potency, µM (titrated, usually from 46.1 µM), inactives show top-dose re-replication activation, most hits filed as activators. SW480 DNA re-replication, Hoechst DNA content imaging, 48 h. hit rate 1.8% among 340,000. AID 624297; further: % of control where 0% means no effect; nearly all actives have a fitted effect of over 55% in size
#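 Compounds, transferred as 23 nL by pin tool, were incubated with cells for 48 hr; DNA content per nucleus was then quantified by Hoechst staining and fluorescence plate imaging.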
# KB-V1 MDR tox – kills drug-selected multidrug resistant KB-V1 cells; hit rate 3.4% among 400,000; KB-V1 MDR cells viability, CellTiter-Glo, 72 h; Potency, µM (doses to about 46.1 µM), usual class: cytotoxic; further: on the % scale 0 is the no-effect control and ±100 the full control effect; nearly all actives have a fitted effect of over 60% in size
#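 Luminescent ATP read-out (CellTiter-Glo, 10 min) measures survival of drug-selected KB-V1 MDR cells after 72 h, 37 degrees C compound exposure. Medium: phenol-red-free DMEM, 10% FBS. Values from fitted concentration-response curves.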
# RORgamma inh – inhibitors of mouse ROR gamma transcriptional activity. Drosophila S2 Gal4-RORgamma UAS-luciferase reporter, 20 h. Potency, µM (series often up to 53.6 µM), for inactives: at the top dose activity change, negative = inhibition, actives largely listed as inhibitors. hit rate 5.4% among 310,000; further: on the % scale 0 is the no-effect control and ±100 the full control effect; nearly all actives have a fitted effect of over 60% in size
# Target sequence (P51450 whole entry, looked up, the tested form may be a part): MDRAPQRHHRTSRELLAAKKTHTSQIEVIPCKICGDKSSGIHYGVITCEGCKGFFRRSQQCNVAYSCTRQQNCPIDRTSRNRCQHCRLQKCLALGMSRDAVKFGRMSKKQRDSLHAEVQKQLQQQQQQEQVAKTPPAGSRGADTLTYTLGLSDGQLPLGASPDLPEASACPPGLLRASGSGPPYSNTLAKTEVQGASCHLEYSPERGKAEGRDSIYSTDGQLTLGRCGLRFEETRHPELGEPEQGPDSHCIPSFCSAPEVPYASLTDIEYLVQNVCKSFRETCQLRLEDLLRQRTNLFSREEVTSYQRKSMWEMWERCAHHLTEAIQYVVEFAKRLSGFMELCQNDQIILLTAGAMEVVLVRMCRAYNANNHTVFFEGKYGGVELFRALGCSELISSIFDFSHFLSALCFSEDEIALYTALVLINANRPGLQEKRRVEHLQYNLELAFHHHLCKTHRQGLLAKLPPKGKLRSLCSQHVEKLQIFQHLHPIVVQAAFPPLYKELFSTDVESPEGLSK
#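 ROR gamma transcriptional activity was tracked as Gal4-UAS luciferase output in stably transfected Drosophila Schneider cells, with compound added 1 hr before 700 uM copper sulfate induction and a 20 hr ambient-temperature incubation.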
# * = called active by the depositor; i = inactive; ? = inconclusive; · = no result given; [ ] = remark or other dose. The call rests on the fitted dose curve; in most records, active means well fitted curve in the direction sought with a large enough effect; inconclusive means small, poorly fitted or top-dose-only effect, or another doubt; inactive means no such curve, though single readings can be large; an effect the other way counts as inactive or inconclusive. Potency means the concentration at half of the fitted maximal effect.
SMILES,KB-3-1 cytotox,MCF10A rerep,Gal4-VP16 FLuc,SW480 rereplic,KB-V1 MDR tox,RORgamma inh
COc1cc(OC)c(/C=N/n2c(C)nnc2C)c(OC)c1,i,26µM*,-12%,-120%,i,-39%
COC(=O)C1=C(C)NC2=C(C(=O)CC(c3cccs3)C2)C1c1ccsc1 (centres undefined),?,?,-8%,?,7.3µM*,-12%
C=CCN1C(=O)C2(NC(=O)c3ccccc3N2)c2ccccc21 (centres undefined),?,?,-4%,18µM*,?,1%
COc1ccc(N2CCC(CNC(=S)Nc3ccc(C)cc3C)C2)cc1 (centres undefined),i,2%,?,0%,i,0.63µM*
Cc1ccc(C)c(NC(=O)Cn2cc(S(=O)(=O)c3ccc(F)cc3)c(=O)c3cc(F)ccc32)c1,i,·,·,·,?,·
Cc1sc(N)nc1-c1ccccc1,i,1%,6%,0%,i,23%
Cc1cccc(NC(=O)[C@H](Cc2c[nH]c3ccccc23)NC(=O)[C@@H]2Cc3ccccc3CN2)c1,5.8µM*,16µM*,-8%,21µM*,i,9%
CCOP1(=O)OCC2OC(n3cnc4c(N)ncnc43)C(O)C2O1 (centres undefined),i,15µM*,3%,-17%,i,0%
Cc1ccc(-n2nnnc2CNC(=O)c2ccc(Br)o2)cc1C,i,-1%,18%,-28%,i,-4%
COc1ccccc1CC1S/C(=N/N=C/c2ccco2)NC1=O (centres undefined),i,17%,7.1µM*,?,?,2.2µM*
CNC(=S)N/N=C/c1ccc(OCC(=O)Nc2c(C)cc(C)cc2C)c(OC)c1,i,?,13µM*,4%,i,14µM*
Cc1nn2c(-c3ccco3)ccnc2c1-c1ccc(Cl)cc1,i,·,·,·,?,·
N/C(=N\OC(=O)c1ccc2c(c1)OCO2)c1cccc([N+](=O)[O-])c1,i,-17%,-21%,8%,i,-2%
O=C(Nc1nnc(SCC(=O)N2CCCCC2)s1)c1cccs1,i,-2%,-5%,-6%,21µM*,15%
COC(=O)c1oc2ccccc2c1NC(=O)c1ccccc1O,i,-34%,-8%,10µM*,?,0%
O=C(NCc1nnnn1-c1ccc(F)cc1)c1ccc2ccccc2c1,i,·,·,·,i,·
COc1cc(OCc2ccccc2)c(OC)c(OCc2ccccc2)c1,i,16µM*,·,?,i,·
CC(C(=O)O)c1ccc(N2Cc3ccccc3C2=O)cc1 (centres undefined),i,?,4µM*,0%,i,1.8µM*
CCCC(=O)NC(=S)Nc1ccccc1F,i,12%,?,-4%,?,4µM*
N/C(=N\OC(=O)c1ccccc1)c1ccccn1,i,-4%,?,-3%,i,1.6µM*
O=C(NCCN1CCOCC1)c1cc2c(=O)n3ccccc3nc2n1Cc1ccccc1,i,16µM*,-7%,21µM*,i,0%
Cc1ccccc1Nc1nc(N)nc(CN(C)c2ccccc2)n1,i,1%,-4%,5%,?,3%
CCOC(=O)c1ccc(N2C(=O)C3C(/C=C/c4ccccc4)OC4(C(=O)c5ccccc5C4=O)C3C2=O)cc1 (centres undefined),i,26µM*,-16%,-6%,i,24%
O=C(NC1CC1)c1sc2ccccc2c1Cl,i,2%,6%,-8%,i,-4%
COc1cccc(-c2cc(C(=O)Nc3c(C)nn(Cc4ccccc4Cl)c3C)no2)c1,i,·,·,·,i,·
SMILES,KB-3-1 cytotox,MCF10A rerep,Gal4-VP16 FLuc,SW480 rereplic,KB-V1 MDR tox,RORgamma inh
CN(CCc1ccccn1)C(=S)NC(=O)c1ccco1,i,-6%,?,-11%,i,14µM*
COC(=O)C/C=C\[C@@H](C)[C@@H](CO)NS(=O)(=O)c1ccc(C)cc1,·,·,9%[10 µM],·,·,13%[10 µM]
COC(=O)Nc1ccc(S(=O)(=O)N2CCCCC2C(=O)O)cc1 (centres undefined),i,-12%,-5%,?,i,11%
O=C(Nc1ccccc1-c1ccccc1)c1ccccc1Br,i,11%,3%,2%,?,10%
CC(=O)ON(C(C)=O)c1ccc(/C=C2\C=Cc3ccccc32)cc1,i,·,·,·,i,·
O=C(N/N=C/c1ccsc1)c1cc(-c2ccncc2)nc2ccccc12,2.6µM*,9.2µM*,-13%,7.3µM*,8.2µM*,11µM*
COc1cc(NC(=O)Cn2cc(C(=O)c3ccc(F)cc3)c(=O)c3ccc(C)nc32)cc(OC)c1,i,·,·,·,i,·
O=C(NC1CCCCC1)C(c1cccnc1)N(C(=O)CCl)c1ccccc1Cl (centres undefined),10µM*,6%,0%,?,?,?
CCc1ccc(-c2csc(NC(=O)C3CCCO3)c2C(=O)OC(C)C)cc1 (centres undefined),i,26µM*,-11%,?,i,40%
Cc1cccc(NC(=O)CN(CC2CCCO2)C(=O)c2oc3ccc(F)cc3c2C)c1C (centres undefined),i,16%,·,-1%,5.2µM*,·
CC(=C/c1ccccc1)/C=N/n1c(C)n[nH]c1=S,?,4%,6.3µM*,1%,?,8.9µM*
O=S(=O)(Nc1ccccc1Br)c1cccc2cccnc12,i,·,·,·,i,·
O=C(Nc1nccs1)c1cc(Cl)ccc1[N+](=O)[O-],?,2%,?,·,i,13µM*
CC1(C(=O)Nc2nnc(SCc3ccccc3)s2)Cc2ccccc2C(=O)O1 (centres undefined),i,2%,-11%,-8%,i,10µM*
Cc1ccc(-n2c3c(cc(-c4nc(-c5ccc(Cl)cc5)cs4)c2=O)C(=O)CC(C)(C)C3)cc1,i,·,·,·,i,·
CCOc1ccc(NC(=S)NC(=O)c2c(Cl)c(C)nn2C)c([N+](=O)[O-])c1,i,-2%,?,-10%,i,10µM*
O=S(=O)(NCC[C@@H]1CC[C@H](NS(=O)(=O)c2cccc(F)c2)[C@@H](CO)O1)c1cccc(F)c1,i,·,·,·,i,·
Cc1ccc(C(=O)OCCc2c(C)[nH]n(-c3ccccc3)c2=O)cc1,i,10%,-2%,4%,i,2%
CCOc1ccc(NC(=O)CSc2nc(C)cc(C)n2)cc1,i,-6%,0%,-12%,i,-6%
Cc1cccc(C)c1NC(=O)c1cc2c(=O)c3ccccc3oc2nc1C(F)(F)F,i,0%,-14%,17%,2.1µM*,8%
COc1cccc(CNC(=O)COC(=O)c2ccc(S(C)(=O)=O)c([N+](=O)[O-])c2)c1,i,·,·,·,i,·
COCCNC(=O)c1cc(-c2ccc(-c3ccccc3)cc2)nc2ccccc12,21µM*,?,-4%,?,i,7%
O=C(CCC(=O)OCC(=O)c1ccc([N+](=O)[O-])cc1)NC1CCCCC1,i,-68%,-24%,?,i,-1%
O=C(/C=C/[C@H]1O[C@@H](n2cnc3c(NC(=O)c4ccccc4)ncnc32)[C@H](O)[C@@H]1O)NCc1cccs1,i,·,·,·,i,·
